We go through 40 compounds from PubChem BioAssay AID492960 (National Center for Advancing Translational Sciences (NCATS), 2010).

Records with an inconclusive call do not appear. A call without a number means that no potency is given here. Active and inactive are the calls of the source. The call rests on the fitted dose curve; in most records, active means well fitted curve in the direction sought with a large enough effect; inconclusive means small, poorly fitted or top-dose-only effect, or effect the other way, or another doubt; inactive means no such curve, though single readings can be large or run the other way.

A short description of this assay: Secondary Assay for lipid storage modulators: HepG2 cell LDSA assay for probe SAR. The note with it: HepG2 lipid droplet BODIPY, laser-scanning cytometry, 18-24 h; series mostly up to 46.1 µM. An excerpt: NIH Molecular Libraries Probe Production Centers Network [MLPCN] NIH Chemical Genomics Center [NCGC] MLPCN Grant: 1 R03 MH085686-01 Assay Submitter (PI): Beller, Mathias; Max-Planck-Institut fur Biophysikalische Chemie NCGC Assay Overview: Storing lipids as a reservoir for energy or the anabolism of elementary metabolites is a common feature of probably all cells and is conserved from bacteria to humans. The universal cellular lipid storage organelle is the so-called lipid storage droplet (LD). Although ubiquitous, LDs share a simple structure composed of a hydrophobic core that harbors the storage lipids, which is shielded by a droplet-specific phospholipid monolayer to which proteins are attached. The current model of LD biogenesis involves an incorporation of the lipid core into the membrane leaflets of the endoplasmic reticulum (ER) followed by a subsequent budding-like maturation of a LD, which ultimately pinches off. Once released, LD volume can increase by localized lipogenesis or fusion of existing droplet. Storage lipids are re-mobilized enzymatically by lipase activity. Lipase regulation in the adipocyte is heavily studied and involves multiple components including catecholamine signaling, the LD-associated proteins Perilipin and comparative gene identification (CGI-58) and at least two lipases named hormone sensitive lipase (HSL) and adipocyte triglyceride lipase (ATGL). LD regulation outside of the adipocyte is poorly understood and only few components are known. However, there is an urgent need to learn more about ectopic fat depots as mislocalized storage of lipids, for example in the liver or muscle, is an eminent health problem associated with insulin resistance or the metabolic syndrome.
NCGC Assay Protocol Summary: The assay was performed with HepG2 cells, using an oleic acid feeding protocol similar to the S3 assay. We dispensed 4 uL of cells to give 700 cells/well into Greiner bio-one 1,536-well plates (black walled, clear bottom). Triacsin C (Sigma-Aldrich T-4540), an inhibitor of long-chain fatty acyl CoA synthetase that blocks synthesis of triglycerides, was used as a positive control for lipid under-storage using a final concentration of 20 uM. The orexin antagonist, SB408124 - previously identified to stimulate lipid over-storage, was used as a positive control for lipid over-storage using a final concentration of 20 uM. A total of 23 nL of compound solution of different concentrations were transferred to the assay plates using a Kalypsys pin tool equipped with a 1,536-pin array containing 10-nL slotted pins (FP1S10, 0.457-mm diameter, 50.8 mm long; V&P Scientific). One microliter of oleic acid was added (400 uM final concentration), and the plate was lidded with stainless steel rubber gasket lined lids containing pinholes. After 18-24 h incubation at […] and 95% humidity, 4 uL of the dyes BODIPY 493/503 (Molecular Probes) and the Cell Tracker Red CMTPX dye (Molecular Probes) were added to the wells to stain lipid droplets and enumerate cell number, respectively. Fluorescence was detected by excitation of the fluorophores with a 488-nm laser on an Acumen Explorer (TTP Lab Tech). The total intensity in channel 2 (500-530 nm) reflected lipid droplet accumulation. Cells were detected using channel 3 (575-640 nm) with 5-um width and 100-um depth filters. The ratio of the number of objects in PMT channel 2 over the number of objects in PMT channel 3 was also calculated. Percent activity was computed relative to an internal control (100% inhibited lipid droplet deposition due to the presence of 20 uM Triacsin C), which was added to 32 wells/plate.
As for `O=C(NC1CCCc2c1cnn2-c1ccc(F)cc1F)c1ccc2cc[nH]c2c1` (stereo not given), the Potency result is “inactive”. Consider `O=C(NC1CCCc2c1cnn2-c1ccc(F)cc1F)C1CCCCC1` (stereo not given), for which the Potency result is “inactive”. `COc1ccc(-n2ncc3c2CCCC3NC(=O)c2cnc(C)cn2)cc1` (stereo not given): the Potency is 12.5 µM (active). Take `COc1ccc(-c2cnc(SCC(=O)Nc3nccs3)n2Cc2ccccc2)cc1`: the Potency result was “inactive”.

Take `CCOc1ccc(CCNC(=O)c2cc3ccccc3o2)cc1OCC`: the Potency result is “inactive”. Consider `O=C(O)c1cccc(-c2noc(-c3ccccc3F)n2)c1`, for which the Potency entry is “inactive”.

Consider `CCOc1ccc(CCNC(=O)c2cc3sccc3n2Cc2ccccc2)cc1OCC`, for which the Potency was 14.1 µM (active). With `CCOc1ccc(CCNC(=O)c2cc3sccc3n2Cc2cccnc2)cc1OCC`, the Potency result was “inactive”. As for `CCOc1ccc(CCNC(=O)C2CCCCC2)cc1OCC`, the Potency entry was “inactive”. In the case of `CN(C)CC(=O)NC1CCCc2c1cnn2-c1ccc(F)cc1F` (stereo not given), the Potency entry is “inactive”. For `O=C(NC1CCCCC1)NC1(C(=O)N2CCCC2)CCCCC1`, the Potency result was “inactive”. Regarding `CCOc1ccc(CCNC(=O)c2cc3sccc3n2Cc2ccc(-n3cncn3)cc2)cc1OCC`, the Potency result was “inactive”. With `O=C(NC1CCCc2c1cnn2-c1ccc(F)cc1F)c1ccc(C2(C(F)(F)F)N=N2)cc1` (stereo not given) the entry was “inactive”; with `O=C(NC1CCCc2c1cnn2-c1ccc(F)cc1F)c1cccc(=O)[nH]1` (stereo not given), “inactive”; with `O=C(NC1CCCc2c1cnn2-c1ccc(F)cc1F)c1cnon1` (stereo not given), “inactive”. As for `CCOc1ccc(CCNC(=O)c2cc3sc(CC)cc3n2C)cc1OCC`, the Potency result is “inactive”.

As for `O=C(Nc1ccccc1-c1cn2c(CN3CCNCC3)csc2n1)c1cnc2ccccc2n1`, the Potency was 11.2 µM (active). Consider `CCOc1ccc(CCNC(=O)c2ccc3ccccc3n2)cc1OCC`, for which the Potency entry is “inactive”. As for `O=C(c1cc2sccc2n1Cc1ccccc1)N(CCc1ccc(O)c(O)c1)Cc1ccccc1`, the Potency entry is “inactive”.

Consider `CCOc1ccc(CCNC(=O)c2cc3sccc3n2Cc2ccc(Cl)c(F)c2)cc1OCC`, for which the Potency result is “inactive”.

In the case of `Cc1cc2c(cc1C1(c3ccc(C(=O)O)cc3)CC1)C(C)(C)CCC2(C)C`, the Potency entry is “inactive”. With `C[C@@H](NCCCc1cccc(C(F)(F)F)c1)c1cccc2ccccc12` the entry was “inactive”. To `CCOc1ccc(CCNC(=O)c2ccc(C3(C(F)(F)F)N=N3)cc2)cc1OCC` belongs “inactive”. As to `CCCn1c(-c2ccc(OC)cc2)cnc1SCC(=O)Nc1nc(C)c(C)s1`, the Potency result is “inactive”. With `O=C(NCCc1ccc2c(c1)OCO2)c1cc2sccc2n1Cc1ccccc1` the entry was “inactive”; with `COc1ccc(-c2cnc(SCC(=O)Nc3nc(C)cs3)n2-c2ccccc2)cc1`, “inactive”. Consider `CCOc1ccc(CCNC(=O)c2cc3sccc3n2C)cc1OCC`, for which the Potency is 25 µM (active).

On to `CCOc1ccc(CCNC(=O)C2=C(C)OCCO2)cc1OCC`, for which the Potency result was “inactive”. Regarding `CCOc1ccc(CCNC(=O)c2ccc3[nH]ccc3c2)cc1OCC`, the Potency entry was “inactive”. With `COc1nc(-c2ccc3c(c2)OCO3)n(-c2ccc(NC(=O)CSc3ccccc3)cc2)n1` the entry was “inactive”; with `CCOc1ccc(CCNC(=O)c2ccccn2)cc1OCC`, “inactive”; with `CCn1c(C(=O)NCCc2ccc(OC)c(OC)c2)cc2sc(Cl)cc21`, “inactive”. To `CCOc1ccc(CCNC(=O)C2(c3ccccc3)CC2)cc1OCC` belongs “inactive”; to `Cc1ccc(-c2cnc(SCC(=O)Nc3nc(C)cs3)n2Cc2ccco2)cc1`, “inactive”; to `CC1(C)CCC(c2ccc(Cl)cc2)=C(CN2CCN(c3ccc(C(=O)NS(=O)(=O)c4ccc(N[C@H](CCN5CCOCC5)CSc5ccccc5)c(S(=O)(=O)C(F)(F)F)c4)cc3)CC2)C1`, “inactive”. Consider `COc1ccc(CCNC(=O)c2cc3sccc3n2Cc2ccc(Cl)cc2)cc1OC`, for which the Potency entry is “inactive”. `CCOc1ccc(CCNC(=O)c2cc3ccccc3n2C)cc1OCC`: the Potency entry is “inactive”.

Take `CCn1c(C(=O)NCCc2ccc(OC)cc2)cc2sccc21`: the Potency result was “inactive”. `CCOc1ccc(CCNC(=O)c2cc3sccc3n2Cc2cccc(C)c2)cc1OCC`: the Potency entry was “inactive”. As to `O=C(NC1CCCc2c1cnn2-c1ccc(F)cc1F)c1cccs1` (stereo not given), the Potency entry is “inactive”.
